According to PubChem BioAssay:
Activity calls are given as the source filed them.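 The calls were made as follows, unless noted: active = fluorescence slope after compound addition differing from the mean of all screened samples at 99.7% confidence, in either direction; inactive = the rest.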

Assays:
[1] = inhibitors of TNFa-induced NFkB p65 translocation, primary screen, imaging, HUVEC, MLSMR starter and 10KST1 sets (AID 438;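 active = inhibition above 20% together with a positive visual image hit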;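 also: compound added about 3h40 before a 20 min TNFalpha stimulation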;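 as to inhibition: signal is the nuclear over cytoplasmic p65 intensity ratio per well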); settings: HUVEC TNFa-induced p65 nuclear translocation; cell count: measured here: nuclei count (cytotoxicity indicator), at 2.08 µM; inhibition: at 2 µM, stronger effect = higher value, 0% TNFa-plus-vehicle, 100% no-TNFa wells
[2] = inhibitors of mutant huntingtin aggregation, primary screen, imaging, exon1htt(103Q)mCFP cells, high-content imaging (AID 483;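 active = visual image review flags a hit and inhibition of aggregation exceeds 20%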;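 also: compound exposure lasted 3 days before fixation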;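 as to nuclei count: percent of the per-plate median nuclei count of sample wells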); settings: exon1htt(103Q)mCFP cell line, aggregate imaging, at 2 µM; inhibition of aggregation: stronger effect = higher value; nuclei count: measured here: cell count, toxicity
[3] = inhibitors of E-selectin induction by TNFa, primary screen, imaging, HUVEC, immunofluorescence, MLSMR starter and 10KST1 sets (AID 487;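 active = visually confirmed hit in the image check and inhibition above 20%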;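 as to inhibition: signal is fraction of cell area covered by stained E-selectin grains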;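 as to nuclei count: 100% = median nuclei count of all wells on the same plate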); settings: HUVEC TNFalpha-induced E-selectin immunofluorescence imaging, at 2 µM; inhibition: stronger effect = higher value; nuclei count: measured here: cell number, toxicity
[4] = biological target: Voltage-gated potassium channel subunit beta-2 (Rattus norvegicus) (UniProt P62483); experiment: KvBeta enzyme negative modulators, primary screen, biochemical, NADPH fluorescence (AID 622;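 active = fluorescence slope higher than the sample average by over 3 SD, cut at about -0.22 in these data, passing the limit was not always enough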;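 also: slope of raw intensity against log time taken from 70 to 1610 s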); settings: recombinant KvBeta, 4-cyanobenzaldehyde reduction, at 10 µM, stronger effect = higher value
[5] = biological target: Voltage-gated potassium channel subunit beta-2 (Rattus norvegicus) (UniProt P62483); experiment: KvBeta positive modulators, primary screen, biochemical, NADPH fluorescence (AID 623;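 active = NADPH fluorescence slope more negative than the mean of all samples by about 3 SD, 99.7% confidence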;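 also: fluorescence intensity change per second fitted from 20 to 320 s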); settings: Recombinant KvBeta, NADPH fluorescence decrease slope, 10 min; at 10 µM; stronger effect = lower value
[6] = biological target: Alpha-2C adrenergic receptor (Homo sapiens) (UniProt P18825); experiment: modulators of alpha2C/GIRK thallium flux, primary screen, cell-based, HEK293 alpha2C/GIRK1/2 (AID 624); settings: thallium flux BTC fluorescence, at 10 µM, actives lie on both sides;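 also: slope of fluorescence ratio to pre-addition baseline per second over 15 to 24 s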
[7] = inhibitors of Sendai virus-induced IRF3 signaling, primary screen, TLR/RLR signaling modifier project, cell-based, Sendai virus stimulus, luciferase, 10K MLSCN set (AID 602276;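 active = inhibition at or above 50% at 10 µM; inactive = inhibition below 50%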;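 also: firefly luciferase from ISG56 promoter only with Renilla not read in this screen; 0% = Sendai virus plus DMSO and 100% = medium plus DMSO without virus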); settings: HEK293 RL24 IRF3 luciferase reporter, at 10 µM, stronger effect = higher value
[8] = inhibitors of poly I:C-induced TLR3 signaling, primary screen, cell-based, poly I:C stimulus, luciferase, 10K MLSCN set (AID 602277;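 active = inhibition of the reporter signal at or above 50%; inactive = inhibition below 50%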); settings: HEK293-TLR3 RL24 IRF3 luciferase reporter, at 10 µM, stronger effect = higher value

Alpha-2C adrenergic receptor (Homo sapiens), sequence (P18825 whole entry, looked up): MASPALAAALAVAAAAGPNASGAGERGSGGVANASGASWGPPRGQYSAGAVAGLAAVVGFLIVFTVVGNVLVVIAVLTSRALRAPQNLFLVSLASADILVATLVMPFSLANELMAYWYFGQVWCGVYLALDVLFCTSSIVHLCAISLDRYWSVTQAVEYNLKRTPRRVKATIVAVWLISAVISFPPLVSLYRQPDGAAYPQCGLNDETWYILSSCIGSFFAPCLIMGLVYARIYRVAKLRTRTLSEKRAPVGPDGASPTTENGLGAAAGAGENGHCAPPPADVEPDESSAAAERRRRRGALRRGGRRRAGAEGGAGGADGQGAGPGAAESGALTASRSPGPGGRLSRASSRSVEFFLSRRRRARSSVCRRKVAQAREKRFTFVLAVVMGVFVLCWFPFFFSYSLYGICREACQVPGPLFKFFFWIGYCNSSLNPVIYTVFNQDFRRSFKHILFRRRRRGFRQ
Voltage-gated potassium channel subunit beta-2 (Rattus norvegicus), sequence (P62483 whole entry, looked up): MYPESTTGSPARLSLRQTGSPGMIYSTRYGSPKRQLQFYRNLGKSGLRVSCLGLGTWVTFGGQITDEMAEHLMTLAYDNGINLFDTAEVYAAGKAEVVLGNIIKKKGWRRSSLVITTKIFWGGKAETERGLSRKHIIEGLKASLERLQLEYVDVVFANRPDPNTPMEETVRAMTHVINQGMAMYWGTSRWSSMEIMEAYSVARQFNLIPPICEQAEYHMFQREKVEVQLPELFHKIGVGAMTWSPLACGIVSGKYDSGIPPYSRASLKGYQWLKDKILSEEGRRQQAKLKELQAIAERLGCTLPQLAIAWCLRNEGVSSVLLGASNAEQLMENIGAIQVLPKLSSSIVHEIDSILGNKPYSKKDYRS

SMILES	cell count [1]	inhibition [1]	inhibition of aggregation [2]	nuclei count [2] [%]	inhibition [3]	nuclei count [3] [%]	fluorescence slope [4]	NADPH fluorescence slope [5]	slope [6]	inhibition [7]	inhibition [8]
O=c1oc2ccccc2c(O)c1C=NCc1ccccn1	452	7.6% (inactive)	2.3% (inactive)	98.7	-63.5% (inactive)	95.8	-0.509 (inactive)	-4.5e-05 (inactive)	0.00647 (inactive)	-8.1% (inactive)	22.7% (inactive)
COc1ccc(-c2nn3c(-c4cccc(C)c4)nnc3s2)cc1OC	525	10.3% (inactive)	-9.4% (inactive)	100	-9.3% (inactive)	114	-0.419 (inactive)	1.9e-05 (inactive)	0.00514 (inactive)	-18.2% (inactive)	-17.1% (inactive)
CC(C)N(C(=O)CSc1nnc(NC(=O)C2CCC2)s1)C(C)C	599	-0.6% (inactive)	-7.3% (inactive)	86.3	-108% (inactive)	110	-0.466 (inactive)	2.4e-05 (inactive)	0.00479 (inactive)	17.8% (inactive)	25.1% (inactive)
Cc1ccc2oc(-c3ccccc3C(=O)O)cc(=O)c2c1	363	10.8% (inactive)	2.4% (inactive)	107	-59.4% (inactive)	125	-0.627 (inactive)	-1.2e-05 (inactive)	0.00399 (inactive)	12.1% (inactive)	5.36% (inactive)
O=C(Nc1cccnc1)Nc1ccccn1	571	-4.3% (inactive)	6.4% (inactive)	106	-6.7% (inactive)	74.1	-0.432 (inactive)	-4.6e-05 (inactive)	0.00395 (inactive)	-5.87% (inactive)	0.317% (inactive)
CC1=C(C(=O)Nc2ccc(F)cc2)C(c2cccc(C)c2)n2nc(CCCO)nc2N1 (stereo not drawn)	784	-3.5% (inactive)	6.5% (inactive)	88.4	-32.3% (inactive)	133	-0.405 (inactive)	-1.6e-05 (inactive)	0.00457 (inactive)	13.9% (inactive)	41.1% (inactive)
O=C(COc1ccccc1)Nc1nc2ccccc2[nH]1	626	-2.6% (inactive)	2.7% (inactive)	114	0.2% (inactive)	119	-0.45 (inactive)	-6.8e-05 (inactive)	0.00605 (inactive)	-49.9% (inactive)	-93.8% (inactive)
CN1/C(=C\C(=O)C(F)F)C(C)(C)c2ccccc21	296	3.5% (inactive)	-24% (inactive)	104	17.2% (inactive)	116	-0.504 (inactive)	1.6e-05 (inactive)	0.00399 (inactive)	20.8% (inactive)	17.4% (inactive)
Cc1ccc(CCC(=O)Nc2ccc(S(N)(=O)=O)cc2)o1	543	0% (inactive)	-16.3% (inactive)	111	-67.7% (inactive)	99.7	-0.614 (inactive)	5.3e-06 (inactive)	0.00583 (inactive)	-2.49% (inactive)	2.2% (inactive)
CC(C)=CCCC(C)CN(C)CCc1ccccn1 (stereo not drawn)	281	-2.1% (inactive)	27.8% (inactive)	92.8	-75.4% (inactive)	108	-0.448 (inactive)	-0.000147 (inactive)	0.00676 (inactive)	-1.84% (inactive)	20.8% (inactive)
COc1cccc(CNC(=O)C2CCN(C(=O)N(C)C)CC2)c1	569	8.3% (inactive)	-46.5% (inactive)	52.8	-15.7% (inactive)	109	-0.345 (inactive)	-6.9e-05 (inactive)	0.00563 (inactive)	11.6% (inactive)	32.8% (inactive)
CC1=C(C(=O)OC2CCCCCC2)C(c2ccc(C)o2)C2=C(CCCC2=O)N1 (stereo not drawn)	420	3.9% (inactive)	-10% (inactive)	102	-22.9% (inactive)	108	-0.572 (inactive)	-2e-05 (inactive)	0.00508 (inactive)	-8.61% (inactive)	-19.9% (inactive)
Cc1cccc(N2C(=O)CC(N3CCN(C(=O)c4ccccc4)CC3)C2=O)c1 (stereo not drawn)	408	19.1% (inactive)	1.1% (inactive)	106	-12.6% (inactive)	118	-0.412 (inactive)	-0.000104 (inactive)	0.00671 (inactive)	10.6% (inactive)	16.7% (inactive)
Cc1ccccc1Cn1cc(/C=N/n2cnnc2)c2ccccc21	416	12% (inactive)	18.9% (inactive)	68	27.1% (inactive)	113	-0.436 (inactive)	2.8e-05 (inactive)	0.00391 (inactive)	-7.96% (inactive)	21.3% (inactive)
Cc1cc(C)c(C(=O)CSc2nnc(-c3ccccc3Br)o2)cc1C	433	2.9% (inactive)	-0.1% (inactive)	97.3	-64.9% (inactive)	124	-0.397 (inactive)	-2.6e-05 (inactive)	0.00604 (inactive)	9.09% (inactive)	3.14% (inactive)
COc1ccc(C(CNC(=O)c2ccc(OCC3CCCO3)cc2)N2CCOCC2)cc1 (stereo not drawn)	666	0.6% (inactive)	-1.9% (inactive)	86.2	7.9% (inactive)	112	-0.49 (inactive)	-4e-05 (inactive)	0.00447 (inactive)	15.9% (inactive)	20.4% (inactive)
CC1=C(C(=O)Nc2ccccc2)C(c2ccco2)C(C#N)=C(SCC(=O)Nc2cccc(C)c2C)N1 (stereo not drawn)	625	15.7% (inactive)	16% (inactive)	89.5	-16.6% (inactive)	129	-0.412 (inactive)	-1.1e-05 (inactive)	0.00681 (inactive)	9.65% (inactive)	21.2% (inactive)
COc1ccc(-c2nnc(SCC(=O)Nc3ccc(Cl)cc3)n2C)cc1	327	-5.5% (inactive)	-26.9% (inactive)	139	-77.8% (inactive)	122	-0.462 (inactive)	3.4e-05 (inactive)	0.00817 (inactive)	-16% (inactive)	-1.71% (inactive)
COC(=O)C(O)(CC(=O)c1ccc(OC)cc1)C(F)(F)F (stereo not drawn)	778	-12.8% (inactive)	4.5% (inactive)	100	36% (inactive)	99.4	-0.507 (inactive)	-1.8e-05 (inactive)	0.0048 (inactive)	9.29% (inactive)	9.82% (inactive)
CCn1c(C(=O)N2CCC(C(=O)NCc3ccc4c(c3)OCO4)CC2)cc2sccc21	505	-0.9% (inactive)	-30.3% (inactive)	75.4	-65.2% (inactive)	120	-0.508 (inactive)	-5.3e-05 (inactive)	0.00644 (inactive)	14.9% (inactive)	-2.44% (inactive)
CCOc1ccccc1NC(=O)CN(C)S(=O)(=O)c1cccc2nsnc12	671	-16.4% (inactive)	-5.6% (inactive)	96.9	-141% (inactive)	119	-0.329 (inactive)	-4.9e-05 (inactive)	0.00417 (inactive)	15.8% (inactive)	15.6% (inactive)
O=C(CNC1CCCCCC1)Nc1ccc(S(=O)(=O)NC2CC2)cc1	727	-4.8% (inactive)	3.3% (inactive)	104	-51.5% (inactive)	108	-0.49 (inactive)	-5.4e-05 (inactive)	0.00449 (inactive)	11.1% (inactive)	18.7% (inactive)
COc1ccc(C(=O)NCC(=O)NC2=NCCS2)cc1	772	-11.6% (inactive)	-22.1% (inactive)	69.1	-43.6% (inactive)	106	-0.591 (inactive)	-5.5e-05 (inactive)	0.00756 (inactive)	5.81% (inactive)	28.4% (inactive)
CCOC(=O)C(NC(C)=O)(NS(=O)(=O)c1ccccc1)C(F)(F)F (stereo not drawn)	537	-2.4% (inactive)	18.4% (inactive)	88.5	39.5% (inactive)	90.8	-0.616 (inactive)	5.2e-06 (inactive)	0.00712 (inactive)	10.5% (inactive)	14.2% (inactive)
CCOC(=O)c1ccc(NC(=O)Nc2ccn(C)n2)cc1	354	8.8% (inactive)	11.9% (inactive)	110	-23.7% (inactive)	100	-0.383 (inactive)	-2.9e-05 (inactive)	0.00615 (inactive)	-16.4% (inactive)	-66.8% (inactive)
COc1ccc(Cn2c(-c3ccco3)nc3oc4ccccc4c(=O)c3c2=O)cc1	492	-7.6% (inactive)	-68.5% (inactive)	90.1	-22% (inactive)	115	-0.491 (inactive)	-2.1e-05 (inactive)	0.00596 (inactive)	-1.06% (inactive)	-24.4% (inactive)
CN(C)c1oc(-c2ccccc2F)nc1C#N	576	5.5% (inactive)	10.1% (inactive)	104	-56.7% (inactive)	111	-0.355 (inactive)	-1.3e-05 (inactive)	0.00727 (inactive)	-3.37% (inactive)	-12.5% (inactive)
Cc1cc(Nc2ccccc2)n(-c2ccccc2)n1	329	-3.3% (inactive)	27.4% (inactive)	114	-44.7% (inactive)	128	-0.499 (inactive)	-2.4e-05 (inactive)	0.00371 (inactive)	-15% (inactive)	-36.8% (inactive)
